# Where “and” joins values, the source holds several entries; their conditions need not be identical. Identical values can stand only once. Calls of active or inactive are those of the source. Entries that show only a call come without a potency. Calls come from the whole dose curve; as a rule, active = well fitted curve in the direction sought with a large enough effect in the repeat runs; inconclusive = weak or mixed curves; inactive = flat fitted curve, though single readings scatter.
# Assay: qHTS assay to test for compound auto fluorescence at 535 nm (green) in HepG2 cell free culture (AID 720686)
# Details: Cell-free medium, green autofluorescence 485/535 nm; series mostly up to 91.3 µM
# Potency is the fitted concentration of half-maximal effect; tags give direction and shape of the fitted curve or compound fluorescence and quenching.
row,Compound,Potency
1,Cc1cn([C@H]2C=C[C@@H](CO)O2)c(=O)[nH]c1=O,inactive
2,O=C(O)CC(O)C(=O)O (stereo unspecified),inactive
3,CCCCCCCCCCCC[N+](C)(C)Cc1ccccc1,inactive
4,COc1ccc(C(Cl)=C(c2ccc(OC)cc2)c2ccc(OC)cc2)cc1,inactive
5,Nc1ccc([N+](=O)[O-])cc1O,inactive
6,O=C1NS(=O)(=O)c2ccccc21,inactive
7,CCCCNC(=O)NS(=O)(=O)c1ccc(C)cc1,inactive
8,Nc1c(N=Nc2ccc(-c3ccc(N=Nc4cc(S(=O)(=O)O)c5ccccc5c4N)cc3)cc2)cc(S(=O)(=O)O)c2ccccc12,inactive
9,O=C(Nc1ncc([N+](=O)[O-])s1)c1cccs1,inactive
10,CC(O)(P(=O)(O)O)P(=O)(O)O,inactive
11,CC1(C)O[C@@H]2C[C@H]3[C@@H]4CCC5=CC(=O)C=C[C@]5(C)[C@@]4(F)[C@@H](O)C[C@]3(C)[C@]2(C(=O)CO)O1,inactive
12,CC(=O)Nc1c(I)c(NC(C)=O)c(I)c(C(=O)O)c1I,inactive
13,NC1CCCCC1,inactive
14,Cc1ncc([N+](=O)[O-])n1CCO,inactive
15,Cc1cccc(C)c1,inactive
16,CCOC(N)=O,inactive
17,O=C1OC2(c3ccccc31)c1cc(Br)c(O)c(Br)c1Oc1c2cc(Br)c(O)c1Br,10 µM [fluorescent] (active) and 20 µM [fluorescent] (active)
18,Cc1ccc(S(=O)(=O)O)cc1,inactive
19,CC/C(=C(\c1ccccc1)c1ccc(OCCN(C)C)cc1)c1ccccc1,inactive
20,CC(=O)C(=O)O,inactive
21,C=C(C)C(=O)OCC(C)O (stereo unspecified),inactive

# Source: PubChem BioAssay (Tox21)
